Screening data from PubChem.
LmPK inhibitor – blocks Leishmania mexicana pyruvate kinase activity; Q27686; purified LmPK, Kinase-Glo ATP luminescence, 1 h; Potency, µM (doses to about 57.5 µM), usual class: inhibitors; actives 0.37% (n = 290,000); AID 1721
Target sequence (Q27686 whole entry, looked up): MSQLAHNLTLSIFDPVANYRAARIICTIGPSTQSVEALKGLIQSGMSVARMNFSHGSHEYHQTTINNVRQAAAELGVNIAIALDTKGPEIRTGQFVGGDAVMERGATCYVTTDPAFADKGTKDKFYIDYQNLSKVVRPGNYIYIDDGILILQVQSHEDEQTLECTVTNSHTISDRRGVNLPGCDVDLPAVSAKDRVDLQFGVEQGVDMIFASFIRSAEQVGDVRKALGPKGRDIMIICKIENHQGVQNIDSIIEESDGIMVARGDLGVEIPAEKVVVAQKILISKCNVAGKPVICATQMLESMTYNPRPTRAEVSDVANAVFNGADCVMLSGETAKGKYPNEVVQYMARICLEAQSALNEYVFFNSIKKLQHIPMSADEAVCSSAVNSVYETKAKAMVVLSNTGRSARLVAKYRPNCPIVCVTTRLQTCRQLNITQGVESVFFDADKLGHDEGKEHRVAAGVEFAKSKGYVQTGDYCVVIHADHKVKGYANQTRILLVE
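In 50 mM imidazole pH 7.2 with 7 mM MgCl2, LmPK (0.1 nM) turned over PEP (0.5 mM) and ADP (0.1 mM) for 1 h at room temperature. Luciferase read-out of ATP.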
Giardia FBPA inh – inhibitors of Giardia lamblia fructose-1,6-bisphosphate aldolase | actives 0.71% (n = 290,000) | Potency, µM (top dose mostly 59.6 µM), most hits filed as inhibitors | A8B2U2 | purified Giardia FBPA; also: nearly all actives have a fitted effect of over 55% in size
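Giardia FBPA (40 nM reagent) was preincubated 10 min at RT with compound (up to 57.5 uM final), then substrate plus GAPDH/TPI/NAD/arsenate coupling system with diaphorase/resazurin was added; resorufin fluorescence (525/598 nm) was read after 20 min.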
Sm TGR inh – S. mansoni TGR enzyme inhibition; actives 3% (n = 360,000); Q962Y6; Potency, µM (titrated, usually from 114 µM), most hits filed as inhibitors; purified TGR, DTNB reduction, TNB absorbance 405 nm; also: nearly all actives have a fitted effect of over 60% in size
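Kinetic colorimetric format: TGR-catalysed, NADPH-driven DTNB reduction monitored via TNB absorbance. Enzyme dispensed at 20 nM; compound exposure 15 min at room temperature before reaction start.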
Shiga inhibitor – inhibitors of Shiga toxin in Vero cells | AID 2315 | Vero cells, Shiga toxin protein synthesis inhibition reporter | inhibition, % at 38.7 µM | actives 9.2% (n = 290,000); in the data active = inhibition mostly above about 28%, no sharp cut-off; inactive = mostly below about 43%
TbPYK inhibitor – inhibitors of Trypanosoma brucei pyruvate kinase; TbPYK enzyme, Kinase-Glo Plus ATP luminescence, 45 min; actives 0.12% (n = 410,000); Q57TT1; Potency, µM (titrated, usually from 76.8 µM), hits mostly inhibitors; also: nearly all actives have a fitted effect of over 50% in size
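Assay buffer: 50 mM TEA pH 7.2, 100 mM KCl, 10 mM MgCl2, 0.05% BSA, 0.01% Tween-20. Pyruvate kinase from T. brucei plus substrate met compound, then ADP (130 uM final). Luminescence was read post 45 min RT.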
CHX counter – counter-screen for Shiga toxin inhibitors: cycloheximide protein synthesis inhibition | cell reporter, cycloheximide protein synthesis inhibition counterscreen | max response, % | actives 12% (n = 300,000) | AID 2314; in the data active = max response mostly above about 13%, no sharp cut-off; inactive = mostly below about 14%; also: read at 38.3 µM for the half of the compounds with a filed dose
Of the large screens only hits and unclear results are named; the others gave an inactive call; ! = not active in a repeat. Shown is part of a subset that was picked to be rich in hits. Unless noted, calls follow the shape of the dose curve; as a rule, active = well fitted curve in the direction sought with a large enough effect; inconclusive = small, poorly fitted or top-dose-only effect, or another doubt; inactive = no such curve, though single readings can be large; an effect the other way counts as inactive or inconclusive.

NS(=O)(=O)c1ccc(NC(=O)/C=C/c2cccs2)cc1	CHX counter 11
COc1ccc(-c2cc(C(=O)O)nc3ccc4ccccc4c23)cc1OC	Shiga inhibitor 41, CHX counter 18
CCOC(=O)N/N=C/c1c(C)nn(-c2cccc(C(F)(F)F)c2)c1Cl	CHX counter 12.8
Cc1ccc(C(C)(C)C)c(OCCCn2ccnc2)c1	Giardia FBPA inh inconclusive
COc1cccc(CN2CCN(Cc3ccon3)CC2CCO)c1 (stereo not drawn)	none
COc1cccc(CNc2ncc(Br)cc2Br)c1O	Shiga inhibitor 61.4, CHX counter 65.6
Cc1ccc(Nc2nc(N)nc(CSC(=S)N3CCN(c4ccccc4)CC3)n2)cc1	none
COc1nc(-c2ccc(Cl)cc2)nnc1C	CHX counter 14.9 (no result: Sm TGR inh)
Cc1ccc(OCC(=O)Nc2ccc3nn(-c4ccc(C)cc4)nc3c2)cc1	none (no result: LmPK inhibitor, Giardia FBPA inh, Shiga inhibitor, CHX counter)
Cc1cc(C)nc(N/N=C/C2=C(N3CCOCC3)C(=C\c3ccc(Cl)cc3)/CC2)n1	Sm TGR inh 32µM
CSc1ccccc1NC(=O)c1cc(-c2ccc3c(c2)OCO3)on1	Shiga inhibitor 61.2
COc1ccc(N2C(=O)CSC23C(=O)N(CC(=O)NC2CCCCC2)c2ccccc23)cc1 (stereo not drawn)	none (no result: LmPK inhibitor, Giardia FBPA inh, Shiga inhibitor, CHX counter)
Cc1nc2ccc(NC(=O)COc3ccccc3F)cc2s1	Shiga inhibitor 72, CHX counter 31
COc1cc2[nH]c(=S)nc(NCCc3ccc(S(N)(=O)=O)cc3)c2cc1OC	Sm TGR inh 14µM
O/N=C/c1ccc(OCc2ccccc2F)c(Cl)c1	Shiga inhibitor 53, CHX counter 52
CCOc1ccc(NC(=S)Nc2ccc(OCc3ccccc3)cc2)cc1	CHX counter 11.2
O=C1NC(=O)C(Cc2ccc(OCCN3COc4ccccc4C3=O)cc2)S1 (stereo not drawn)	CHX counter 24.7 (no result: LmPK inhibitor, Sm TGR inh, TbPYK inhibitor)
COc1ccc(C(C)=O)cc1COC(=O)CSCC(=O)Nc1ccc(C)cc1	Sm TGR inh 35µM (no result: LmPK inhibitor, Giardia FBPA inh, Shiga inhibitor, CHX counter)
O=C(Cc1cccs1)Nc1c(C(=O)Nc2ccc(F)cc2)oc2ccccc12	none (no result: LmPK inhibitor, Giardia FBPA inh, Shiga inhibitor, CHX counter)
Cc1ccc(SCC(c2ccccc2)N2CCN(C)CCC2=O)cc1 (stereo not drawn)	Shiga inhibitor 52.4, CHX counter 31.1 (no result: LmPK inhibitor, Sm TGR inh, TbPYK inhibitor)
CCCn1c(C)cc(C(=O)Cn2nnc3ccccc3c2=O)c1C	Shiga inhibitor 82.3, CHX counter 34.7
Cc1noc(C)c1COc1cccc(C(=O)Nc2ccc3c(c2)OCO3)c1	Shiga inhibitor 61, CHX counter 28
Cc1ccccc1NC(=S)N/N=C/C(C)c1ccccc1 (stereo not drawn)	none
O=C(Nc1cc2c(cc1C(=O)c1ccccc1Br)OCCO2)c1cccc(Cl)c1	none (no result: LmPK inhibitor, Giardia FBPA inh, Shiga inhibitor, CHX counter)
COc1ccc(CN(CC(=O)NCc2ccc(F)cc2)C(=O)CCC(=O)Nc2ccccn2)cc1	none
CSc1nc(S(C)(=O)=O)nc2[nH]c(=O)[nH]c12	none (no result: LmPK inhibitor, Giardia FBPA inh, Sm TGR inh, Shiga inhibitor, CHX counter)
CN1C(=O)c2ccc(NC(=O)CSc3ccccc3)cc2C1=O	CHX counter 28
Cc1ccc(SC[C@H](c2ccccc2)N2CCN(CCc3ccccc3)CCC2=O)cc1	Sm TGR inh inconclusive, Shiga inhibitor 59, CHX counter 33
Cc1ccc(/C=C2\Oc3c(ccc(O)c3CN3CCN(C)CC3)C2=O)cc1	none
C=C(C)[C@H]1CN[C@H](C(=O)O)[C@H]1CC(=O)O	Shiga inhibitor 47! (no result: LmPK inhibitor, Sm TGR inh)
Cc1cc(OCCCSc2nc(-c3ccc(C(C)(C)C)cc3)nc3cc(=O)[nH]n23)ccc1Cl	none (no result: LmPK inhibitor, Giardia FBPA inh, Shiga inhibitor, CHX counter)
Cn1nnnc1SCCCNCc1cc(Br)ccc1OCc1ccccc1	none (no result: LmPK inhibitor, Giardia FBPA inh, Shiga inhibitor, CHX counter)
Cc1onc(NC(=O)c2ccc(Cl)cc2Cl)c1Br	Shiga inhibitor 72, CHX counter 42
c1ccc(-c2nc(-c3ccccc3)c(NC3CCCCC3)o2)cc1	none (no result: LmPK inhibitor, Sm TGR inh, Shiga inhibitor, TbPYK inhibitor, CHX counter)
CCOC(=O)c1c(C)[nH]c(C(=O)CSc2nnc(C3CC3)n2N)c1C	CHX counter 17
Cc1ccc(-c2nc(C)c(C(=O)O)s2)cc1	LmPK inhibitor inconclusive, CHX counter 21
Cc1ccc(/C=C2\C(=O)NC(=O)N(CCc3ccc(F)cc3)C2=O)o1	Sm TGR inh 11.2µM
COc1ccc(C2c3c(oc4cc(C)cc(C)c4c3=O)C(=O)N2Cc2ccco2)cc1OC (stereo not drawn)	none (no result: LmPK inhibitor, Giardia FBPA inh, Shiga inhibitor, CHX counter)
CCCCN(C)CCNC(=O)c1ccc(Cn2c(=O)[nH]c3cc(OC)c(OC)cc3c2=O)cc1	none (no result: LmPK inhibitor, Giardia FBPA inh, Shiga inhibitor, CHX counter)
Cc1ccc(O)c(NC(=O)c2cc(-c3ccccc3Cl)on2)c1	Shiga inhibitor 78, CHX counter 34
CCOC(=O)c1[nH]c2ccccc2c1NC(=O)c1ccc(Br)cc1	none (no result: LmPK inhibitor, Giardia FBPA inh, Shiga inhibitor, CHX counter)
CO/N=C(\C)CCN1CCCCc2nc(C)c(C)cc21	none (no result: LmPK inhibitor, Sm TGR inh, Shiga inhibitor, TbPYK inhibitor, CHX counter)
Cc1cnc(NC(=O)CCCNC(=O)c2ccc(Cl)cc2)s1	none (no result: LmPK inhibitor, Giardia FBPA inh, Shiga inhibitor, CHX counter)
CCN(C(=O)COC(=O)c1c(C)nn(-c2ccccc2)c1C)C1CCS(=O)(=O)C1 (stereo not drawn)	Shiga inhibitor 43, CHX counter 16
Cc1noc(C)c1S(=O)(=O)NCCc1csc2nc(-c3ccc(F)cc3)nn12	none (no result: LmPK inhibitor, Giardia FBPA inh, Shiga inhibitor, CHX counter)
O=C(c1cc(COc2c(F)cccc2F)on1)N1CCC(c2ccccc2F)C1 (stereo not drawn)	Shiga inhibitor 90, CHX counter 36
O=C(Nc1ccc(Br)cc1)c1ccc(F)c(S(=O)(=O)N2CCc3ccccc32)c1	none (no result: LmPK inhibitor, Giardia FBPA inh, Shiga inhibitor, CHX counter)
CSc1ccccc1C(=O)NCCSc1ccccc1	CHX counter 29
C=C(C)CNC(=S)Nc1cccc(S(=O)(=O)NC2=NCCC2)c1	Sm TGR inh 56µM
CCn1c(SCC(=O)c2ccc(C)cc2)nnc1-c1ccoc1C	Sm TGR inh inconclusive, CHX counter 27
O=C(Nc1ccc2c(c1)OCCO2)c1ccccc1	LmPK inhibitor inconclusive, Shiga inhibitor 69, CHX counter 42
O=C(Nc1ccc(OCc2cc(=O)n3c4c(sc3n2)CCCC4)cc1)c1cccc(F)c1	none (no result: LmPK inhibitor, Giardia FBPA inh, Shiga inhibitor, CHX counter)
N=c1c2c(ncn1Cc1ccco1)Oc1cc(O)ccc1C2c1ccccc1 (stereo not drawn)	Sm TGR inh inconclusive
Cc1ccc(NC(=O)Nc2nnc(Cc3ccc([N+](=O)[O-])cc3)s2)cc1C	CHX counter 18
CCn1cc(C(=O)NCc2ccc(Cl)cc2)c(=O)c2cc(S(=O)(=O)N(C)C3CCCCC3)ccc21	none (no result: LmPK inhibitor, Giardia FBPA inh, Shiga inhibitor, CHX counter)
COc1ccc(O)c(C(=O)c2cnn(-c3ccccc3)c2)c1	Sm TGR inh inconclusive, Shiga inhibitor 96, CHX counter 29
CCN(CC)CCN1C(=O)C(=O)/C(=C(/O)c2ccc(OC)cc2)C1c1ccco1 (stereo not drawn)	Sm TGR inh 39.8µM
CC(C)(CC(=O)OCC(=O)Nc1ccc(F)c(Cl)c1)CC1=NS(=O)(=O)c2ccccc2N1	none (no result: LmPK inhibitor, Giardia FBPA inh, Shiga inhibitor, CHX counter)
Oc1[nH]c2ccccc2c1C=Nc1ccc2c(c1)OCCO2	LmPK inhibitor inconclusive, CHX counter 32
Cc1cc(C(=O)COC(=O)CNC(=O)c2ccccc2)c(C)n1CC1CCCO1 (stereo not drawn)	Shiga inhibitor 134, CHX counter 26
